# Reference: the supplement of paper PMC12636033
# ± gives the standard deviation of the averaged measurements. In all, about 33,000 sequences were measured (“E-score (rank enrichment, -0.5 to 0.5)”: median about -0.0043, highest 2% from about 0.24 on). The sample holds the highest values, similar sequences and a random draw of the others, so the mix is not that of the screen.
# System: 2Sp-muMax20 (muMax20 with two 2,6-bis(methyl)pyridine Cys staples)
# Assay: PBM 8-mer E-score (E-score (rank enrichment, -0.5 to 0.5)); higher = stronger preferential binding
# Protocol: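 Protein binding microarray (universal PBM chip covering all 10-mers in fixed probe flanks) with chemically synthesized human Max(13-93) bHLH-LZ analogs (not full-length Max) bearing noncanonical residues (hArg, Tha, Aib, Nle at 65) and aromatic Cys staples. Read-out per 8-mer (and its reverse complement): E-score (rank-based enrichment, -0.5 to 0.5) and Z-score of median probe intensity.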
row,Sequence,PBM 8-mer E-score
1,TAAACGAA,0.143 ± 0.00096
2,CATAATCA,0.122 ± 0.058
3,ATTAGGTA,0.0384 ± 0.028
4,AAGGCCGT,0.284 ± 0.012
5,GGATGTTA,0.196 ± 0.022
6,CAAGCGCC,-0.113 ± 0.064
7,AGATAGCA,0.137 ± 0.011
8,ATCATGAT,0.257 ± 0.011
9,CCTAGTTA,0.0579 ± 0.045
10,AACAAATT,0.265 ± 0.0042
11,CACGTGCC,0.405 ± 0.0045
12,ACAAGTCA,0.0779 ± 0.031
13,CCCCAGGG,-0.293 ± 0.032
14,ATTTGCCA,-0.024 ± 0.041
15,ACACACTA,0.158 ± 0.0088
16,ATACTAAA,0.145 ± 0.13
17,GGAGGGAA,-0.0234 ± 0.062
18,CGGTGATC,-0.15 ± 0.0077
19,TAGGATCA,-0.0923 ± 0.052
20,CCATTATC,0.157 ± 0.04
21,CACCTGAC,0.0247 ± 0.0091
22,ACACCGAA,-0.0827 ± 0.029

row,Sequence,PBM 8-mer E-score
1,GCCATTCC,-0.155 ± 0.069
2,ACACAAAA,0.172 ± 0.045
3,ACACATAA,0.24 ± 0.037
4,CTTCTTTA,0.245 ± 0.01
5,CCACACAC,0.0649 ± 0.082
6,ACACGTGT,0.421 ± 0.015
7,CTAACACA,0.0336 ± 0.063
8,ATATCCCC,0.28 ± 0.028
9,AGTATATG,0.125 ± 0.12
10,AGACATAT,0.249 ± 0.0045
11,CATGTACC,-0.115 ± 0.026
12,CCATGCGA,0.0984 ± 0.026
13,CTGCGTTA,-0.0622 ± 0.026
14,CCAGAGAC,-0.05 ± 0.076
15,CTATCCTC,0.0112 ± 0.011
16,CGGGATAG,-0.0726 ± 0.029
17,ACTAGAAC,0.0769 ± 0.048
18,AGACAATG,0.00664 ± 0.0054
19,CGACGTGA,0.063 ± 0.051
20,AAGGCGCC,0.175 ± 0.087
21,ATCCTCTA,-0.0199 ± 0.026
22,CCACGTGC,0.431 ± 0.00066

row,Sequence,PBM 8-mer E-score
1,GATATTAA,0.118 ± 0.0066
2,CTTATCGA,0.0942 ± 0.054
3,ACGACGCT,-0.0201 ± 0.033
4,GACAGATC,0.0282 ± 0.0066
5,ACCCCCAA,-0.142 ± 0.059
6,CACGCGTG,0.376 ± 0.015
7,AATAGTCA,0.109 ± 0.0063
8,ATGGGGCA,0.11 ± 0.12
9,AATAACAA,0.259 ± 0.041
10,CAAACATG,0.157 ± 0.079
11,AAGTTATA,0.0392 ± 0.07
12,AACGCGAC,0.0983 ± 0.018
13,ATTCAGAC,-0.0466 ± 0.061
14,ATTGTATC,0.254 ± 0.043
15,ATCACGCG,0.247 ± 0.015
16,AATATAGC,0.168 ± 0.047
17,AAGGGGCG,-0.00545 ± 0.089
18,AATTAATT,0.242 ± 0.031
19,GCTAGACC,-0.164 ± 0.049
20,GATCCGAC,-0.198 ± 0.026
21,AAGACCCC,0.0259 ± 0.047
22,AGTAGGGA,0.0183 ± 0.02

row,Sequence,PBM 8-mer E-score
1,ACGTGATC,0.17 ± 0.081
2,ATTTTGCA,0.143 ± 0.086
3,GATGAATA,0.201 ± 0.093
4,ATTATATG,0.198 ± 0.017
5,ATGTACCA,-0.0255 ± 0.13
6,CATTGTCA,-0.0464 ± 0.016
7,ACATGTCT,0.251 ± 0.006
8,CTATCCCC,0.0647 ± 0.044
9,CCTATAAA,-0.143 ± 0.042
10,TATGAATA,0.169 ± 0.078
11,CATGCACC,0.161 ± 0.0063
12,CATGTGGG,0.329 ± 0.026
13,AGCCACGG,-0.2315 ± 0.00033
14,AGTATACT,0.287 ± 0.014
15,ATTATGTG,0.19 ± 0.015
16,ACAAGGGG,0.0199 ± 0.047
17,CAGTTCGC,-0.0265 ± 0.073
18,GATGCAGC,0.0324 ± 0.041
19,CCCTCCCC,0.142 ± 0.11
20,AGGGCGAG,0.00325 ± 0.014
